Assay outcomes deposited in PubChem BioAssay by several laboratories.
NTR1 agonist: agonists of human NTR1, primary screen, imaging, U2OS cells, beta-arrestin-GFP, high content. NTR1-U2OS beta-arrestin-GFP spot imaging, agonist mode. AID 493036, 2011. 0.17% of 330,000 active. activation, % at 20 µM. Neurotensin receptor type 1 (Homo sapiens), P30989;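 active = activation at or above 40% of the spot to cytoplasm intensity ratio, with at least 20 cells analyzed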;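 also: 0% = DMSO without peptide and 100% = 100 nM NTR1 peptide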
Target sequence (P30989 whole entry, looked up): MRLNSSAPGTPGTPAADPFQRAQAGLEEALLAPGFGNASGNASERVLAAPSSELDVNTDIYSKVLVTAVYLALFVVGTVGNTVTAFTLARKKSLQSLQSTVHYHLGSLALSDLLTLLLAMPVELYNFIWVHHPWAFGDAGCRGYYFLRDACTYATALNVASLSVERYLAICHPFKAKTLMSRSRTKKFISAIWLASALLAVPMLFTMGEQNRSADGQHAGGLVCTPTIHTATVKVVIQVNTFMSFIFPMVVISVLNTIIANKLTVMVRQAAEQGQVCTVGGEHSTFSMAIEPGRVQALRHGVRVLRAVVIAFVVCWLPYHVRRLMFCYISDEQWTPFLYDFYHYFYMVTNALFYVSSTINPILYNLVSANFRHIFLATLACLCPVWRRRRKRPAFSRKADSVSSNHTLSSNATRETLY
AHR act: AHR activators, primary screen, cell-based, luminescence, luciferase reporter, human; Aryl hydrocarbon receptor (Homo sapiens), P35869; AHR-responsive luciferase reporter cells; activation, % at 5 µM; 2.5% of 320,000 active; in the data active = activation above about 47%;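 also: 0% = vehicle wells and 100% = reference agonist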
A3A deaminase: APOBEC3A ssDNA deaminase inhibitors, primary screen, selectivity assay for APOBEC3G inhibitor project, biochemical, FAM/TAMRA oligo cleavage fluorescence | inhibition, % at 20 µM | 0.41% of 330,000 active | DNA dC->dU-editing enzyme APOBEC-3A (Homo sapiens), P31941 | AID 493011, 2011 | recombinant A3A, FAM/TAMRA ssDNA deamination fluorescence;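 active = at least 40% inhibition at 20 µM here, with at most 30% in a related deaminase screen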;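 also: plate controls were A3A with DMSO for no effect and wells lacking A3A enzyme for full effect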
Target sequence (P31941 whole entry, looked up): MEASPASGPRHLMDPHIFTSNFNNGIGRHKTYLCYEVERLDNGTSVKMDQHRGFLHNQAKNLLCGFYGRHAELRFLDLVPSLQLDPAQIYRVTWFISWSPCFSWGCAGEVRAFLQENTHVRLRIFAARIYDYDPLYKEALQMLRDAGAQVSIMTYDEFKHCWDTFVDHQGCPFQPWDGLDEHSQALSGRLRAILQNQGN
A3G deaminase: APOBEC3G DNA deaminase inhibitors, primary screen, biochemical, fluorescence, single-stranded DNA substrate, uHTS; DNA dC->dU-editing enzyme APOBEC-3G (Homo sapiens), Q9HC16; recombinant A3G, ssDNA deamination FAM/TAMRA fluorescence; inhibition, % at 20 µM; 0.28% of 330,000 active; AID 493012, 2011;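 active = inhibition of at least 40% at 20 µM, with no more than 30% in the related APOBEC3A deaminase screen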;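 also: plate controls were DMSO wells with A3G for no effect and wells lacking A3G enzyme for full effect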
* marks the source's active call; other numbers are inactive results; · = no result given. This is a sample that favours compounds with a hit; in the whole collection about 3.2% have one here.

SMILES | NTR1 agonist | AHR act | A3A deaminase | A3G deaminase
Cc1ccccc1NC(=O)c1ccc(Cl)c(NC(=O)c2ccncc2)c1 | -1 | 48* | -2 | -7
CCN(CC)c1ccc(-c2nc3cnccn3c2NC2CCCC2)cc1 | 0 | 69* | -4 | -7
C=CCNC(=S)Nc1ccc2cn[nH]c2c1 | 1 | 3 | 2 | -2
N#C/C(=C(/O)c1ccc(Cl)cc1)c1nc2ccccc2[nH]1 | -2 | 8 | 2 | -7
O=C(N/C(=C/c1ccc(Cl)cc1)c1nc2ccccc2[nH]1)c1ccco1 | -1 | 70* | 2 | 0
COCCn1c(SCC(=O)Nc2ccc(F)cc2)nc2c([nH]c3ccccc32)c1=O | 1 | 14 | -2 | -6
Cc1ccc2cc3c(NC(=O)C(C)C)nn(C)c3nc2c1 | 2 | 66* | -3 | -4
S=c1nc(-c2ccccc2)[nH]c2ccc(Br)cc12 | 4 | 53* | -2 | -7
COc1ccccc1-c1cc2ccccc2[nH]1 | -2 | 64* | -5 | -6
COc1cc(C2N=C(c3ccccc3)NO2)cc(Br)c1O (stereo not drawn) | -1 | 65* | -3 | -5
O=C(Nc1ccc(F)cc1)N(Cc1cccs1)Cc1cc2cc3c(cc2[nH]c1=O)OCO3 | 14 | 54* | 7 | -2
c1cnc2c(OCc3cn4cccnc4n3)cccc2c1 | -1 | 71* | 0 | -1
O=C(O)c1ccccc1C(=O)N1N=C2/C(=C/c3cccc([N+](=O)[O-])c3)CCCC2C1c1cccc([N+](=O)[O-])c1 (stereo not drawn) | 1 | 6 | 4 | 0
CCOc1ccc(OCc2ccc(C(=O)NN)o2)cc1 | 0 | 22 | 4 | 9
CCc1c(C)sc(NC(=S)Nc2cccnc2)c1C(=O)OC | 1 | 76* | 0 | -1
CC(Sc1ncnc2ccccc12)C(=O)Nc1ccc2c(c1)OCO2 (stereo not drawn) | 1 | 51* | 2 | -2
COC(=O)c1ccccc1NC(=O)c1sc(N)nc1C | 3 | 2 | -1 | -5
C/C(=N\NC(=O)C1CCCC1)c1ccc(Cl)cc1 | 0 | · | 2 | -8
Cc1ccsc1/C=C1\CCc2ccccc2C1=O | 0 | 50* | -1 | -2
COc1cc(/C=N/Nc2snc(SC)c2C#N)ccc1O | 5 | 73* | -6 | -7
O=C(CN(Cc1ccco1)C(=O)c1ccccc1)Nc1ccc(Cl)c(Cl)c1 | 7 | 8 | -4 | -5
COCC(=O)Nc1ccc(C(=O)Nc2ccccc2Cl)cc1 | 2 | -2 | 0 | 0
COc1cc2c(cc1OC)CN(C(=O)CSc1ccccc1C)CC2 | 0 | 1 | -2 | 3
Nn1cc(-c2ccccc2)nc1SCC(=O)N1CCN(S(=O)(=O)c2ccccc2)CC1 | 0 | 52* | 0 | -3
COc1ccc(C(=O)C2CCCN(Cc3cn[nH]c3-c3ccccc3)C2)cc1OC (stereo not drawn) | 0 | 0 | 4 | 1
SMILES | NTR1 agonist | AHR act | A3A deaminase | A3G deaminase
COC(=O)/C=C1/S/C(=N/NC(=O)c2ccc(Cl)cc2Cl)NC1=O | 0 | 1 | -4 | 0
O=C(c1ccc(N2CCN(C(=O)c3cccc(F)c3)CC2)cc1)c1cccc(F)c1 | 2 | 1 | 0 | -3
COc1ccc(/C=C2\SC(N3CCCCC3)=NC2=O)cc1 | 1 | 49* | -4 | -9
c1ccc(-c2nc3ccccc3o2)nc1 | 2 | 21 | -4 | -8
Cn1c(O)c(C2=c3ccccc3=NC2=O)[nH]c1=S | 6 | 61* | -1 | -3
CC(=O)n1cc([C@H]2C=C(C(=O)NCc3ccccc3)O[C@@H](OCc3ccc(CO)cc3)C2)c2ccccc21 | 3 | 65* | 1 | -2
COc1cc(OC)cc(C(=O)Nc2cccc3c2CCCC3)c1 | 2 | 30 | -7 | -2
CC(C)NC(=S)N=Nc1c(O)[nH]c2ccc(C(C)C)cc12 | 2 | 67* | 1 | 2
O=C(NC(=S)Nc1ccccc1O)c1cccnc1 | 0 | 58* | -5 | -3
COc1cccc(CNC(=O)CSc2nc3ccc(C)cc3[nH]2)c1 | 0 | 53* | 3 | 0
CCOc1ccc(Cl)cc1S(=O)(=O)N1CCC(C(=O)NC2CC2)CC1 | -1 | -2 | -3 | -10
CN(C)S(=O)(=O)N1CCN(CC(=O)Nc2ccc(F)cc2)CC1 | 0 | 0 | -6 | -5
O=c1c2cc(Br)ccc2nc(-c2ccccc2)n1O | 0 | 48* | -1 | 0
N#C/C(=C\c1ccc(-c2ccc([N+](=O)[O-])cc2)o1)C(=O)Nc1nc(-c2cccs2)cs1 | 3 | 16 | 8 | 8
O=C1c2ccccc2C(=O)N1OCc1ccc(Cl)cc1 | -1 | 51* | -1 | -4
Cc1noc(C)c1COC(=O)C(c1ccccc1)c1ccccc1 | 2 | -2 | -1 | -7
Cc1cccc(-n2c(C)cc(/C=C3\NC(=O)NC3=O)c2C)c1 | 7 | 82* | 3 | -3
Cc1cccc(/C=N/n2c(-c3ccco3)n[nH]c2=S)c1 | 1 | -2 | -5 | 35
COC(=O)C(=O)C/C(=N/Nc1ncnc2ccccc12)c1ccc(Cl)cc1 | -2 | 58* | -3 | -8
Oc1ccc(N2CCN(Cc3nc4ccccc4[nH]3)CC2)cc1 | 0 | 0 | -5 | 24
OC(COCC1COc2ccccc2O1)CN1CCN(c2ccccc2)CC1 (stereo not drawn) | 0 | 13 | -4 | -8
C/C(=N\NC(=O)CC1N=C(Cc2ccccc2)NNC1=O)c1ccncc1 (stereo not drawn) | 1 | 57* | -5 | -2
C/C(=N\NC(=O)c1cc2c(s1)CCC(C)C2)c1ccncc1 (stereo not drawn) | 4 | 56* | -5 | -6
Cc1oc(-c2ccc(C(F)(F)F)cc2)nc1CN(Cc1ccccn1)C[C@@H]1CCC(=O)N1 | 0 | 75* | -3 | -8
O=C1ON=C(c2ccccc2)/C1=C/c1ccc(O)cc1 | 34 | 2 | 0 | -4
SMILES | NTR1 agonist | AHR act | A3A deaminase | A3G deaminase
COc1ccc(C)cc1NCc1cc(=O)oc2cc(-c3ccccc3)c(O)cc12 | 3 | 49* | 3 | 0
O=C(c1ccco1)N1CCN(c2ncnc3c2[nH]c2ccc(Cl)cc23)CC1 | 0 | 81* | -1 | -5
CC(C)c1ccc(Nc2ncccc2C(=O)O)cc1 | 1 | 10 | 1 | -5
Cn1c(SCC(=O)Nc2ccc(F)cc2)nc2c([nH]c3ccccc32)c1=O | 5 | 14 | 0 | -7
O=C(Nc1ccc(F)cc1)c1cc(-c2ccncc2)nc2c(Cl)cccc12 | 4 | 69* | -4 | -11
CCCC(=O)Nc1ccccc1NC(=O)c1ccc2c(c1)OCO2 | 1 | 8 | -3 | -7
OCCC1CN(CC2CCCCC2)CCN1CC1CCCCC1 (stereo not drawn) | 0 | 0 | -2 | -7
COc1nc2ccccc2nc1OC | 1 | -3 | 0 | -3
Clc1ccccc1OCc1nc(-c2ccc(Br)o2)no1 | -3 | 61* | -1 | -5
